Bioassay records as filed in PubChem BioAssay.
ATXN2 expr inh = reduces ATXN2 reporter expression in HEK-293 cells; hit rate 0.72% among 360,000; Potency, µM (doses to about 57 µM), inactives show top-dose activity change, negative = inhibition, actives largely listed as inhibitors; HEK-293 ATXN2-luciferase reporter, luminescence, 24 h; note: % is set by controls: 0 for no effect and ±100 for the full control effect; nearly all actives have a fitted effect of over 55% in size
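qHTS (up to 57 uM final) was run with 24 h compound exposure of reporter cells at 37 °C. Each well was multiplexed: SteadyGlo luminescence measured ATXN2-luciferase expression after a fluorogenic Gly-Phe-AFC viability readout (25 uM final).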
KB-V1 MDR tox = KB-V1 MDR subline cytotoxicity; KB-V1 MDR cells viability, CellTiter-Glo, 72 h; Potency, µM (titrated, usually from 46.1 µM), hits mostly cytotoxic; hit rate 3.4% among 400,000; note: % is set by controls: 0 for no effect and ±100 for the full control effect; nearly all actives have a fitted effect of over 60% in size
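Cells of the MDR subline KB-V1 are plated, dosed with compound at multiple concentrations, and incubated 72 h at 37 degrees C; CellTiter-Glo is then added and luminescence read after 10 min.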
S2 tox = cell viability loss in ATXN counter-screen | S2 cells (HEK-293 line with an ATXN2-luciferase reporter) viability, CellTiter-Fluor protease fluorescence, 24 h | hit rate 0.49% among 400,000 | Potency, µM (series often up to 56.7 µM), usual class: cytotoxic; note: nearly all actives have a fitted effect of over 40% in size
KB-3-1 cytotox = kills parental KB-3-1 adenocarcinoma cells. KB-3-1 viability, CellTiter-Glo ATP luminescence, 72 h. Potency, µM (titrated, usually from 46.1 µM), usual class: cytotoxic. hit rate 1.4% among 400,000; note: % is set by controls: 0 for no effect and ±100 for the full control effect; nearly all actives have a fitted effect of over 60% in size
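Parental KB-3-1 adenocarcinoma cells in phenol-red-free DMEM with 10% FBS were pin-treated with compounds at several concentrations, incubated 72 h at 37 °C, and viability read by CellTiter-Glo luminescence; concentration-effect curves were fitted after normalization.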
HT1080 IDH1KD tx = HT-1080 IDH1 knockdown cell toxicity (counter line) | HT-1080 IDH1 knockdown viability, ATP luminescence, 48 h | Potency, µM (series often up to 46.1 µM), for inactives: at the top dose activity, negative = toxicity, usual class: cytotoxic | hit rate 2% among 360,000 | AID 686971;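 note: 0% = DMSO wells and -100% = cell-free medium wells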
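Assay cells: HT-1080 with IDH1 knockdown, 750 per well, RPMI/5% FBS. Exposure: 48 h at 37 °C following 2 h pre-incubation. Read: CellTiter-Glo luminescence; fitted concentration-response, curve class assigned.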
HT1080-NT tox = kills 2HG-producing HT-1080-NT fibrosarcoma cells | HT-1080-NT fibrosarcoma viability, CellTiter-Glo ATP luminescence, 48 h | Potency, µM (doses to about 46.1 µM), for inactives: top-dose activity, negative = less viability, most hits filed as cytotoxic | hit rate 1.6% among 360,000 | AID 686970;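 note: NT is the 2HG producing partner of a matched IDH1 knockdown line; 0% = DMSO-treated cells and -100% = media-only wells without cells; nearly all actives have a fitted effect of over 55% in size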
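Viability by CellTiter-Glo luminescence after 48 h compound exposure at 37C of HT-1080-NT cells (750/well, RPMI, 5% FBS). % activity scaled between DMSO wells and medium-only wells, then curve-fitted and categorized by curve class.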
The depositor's hits bear a star; i = inactive; ? = inconclusive; nt = no result given. Shown are actives, neighbours in structure and some others; about 6.2% of the full set was active somewhere. Calls come from the whole dose curve; as a rule, active = well fitted curve in the direction sought with a large enough effect; inconclusive = small, poorly fitted or top-dose-only effect, or another doubt; inactive = no such curve, though single readings can be large; an effect the other way counts as inactive or inconclusive. Potency is the fitted concentration of half-maximal effect.

SMILES	ATXN2 expr inh	KB-V1 MDR tox	S2 tox	KB-3-1 cytotox	HT1080 IDH1KD tx	HT1080-NT tox
CN(C)c1cccc(-c2ncnc(N3CCC(C(N)=O)CC3)n2)c1	nt	i	nt	i	nt	nt
O=C(NCC(=O)N1CCN(Cc2ccccc2)CC1)c1cc(Cl)cc([N+](=O)[O-])c1	-34%	?	i	23µM*	?	-20%
Cc1ccc(C2CC(=O)Nc3c2c(C)nn3-c2nc(C)cc(C)n2)c(C)c1 (centres undefined)	9%	i	i	i	nt	nt
Cc1nc2ccccc2n1CC(O)Cn1c2ccccc2c2ccccc21 (centres undefined)	?	?	?	18µM*	-13%	-6%
Oc1ccc(NCc2ccc(OCc3ccccc3)cc2)cc1	?	i	?	?	?	23µM*
CC/C(=C\c1ccc(C(=O)OC)cc1)c1cc(OC)cc2oc3ccccc3c12	nt	i	nt	i	nt	nt
C=C(C)[C@@H]1CC=C(CN2CCC(N3CCC(C(=O)N4CCCC4)CC3)CC2)CC1	-31%	?	i	?	21µM*	18µM*
CC[C@]12CCCN3CCc4c(n(c5ccccc45)C(=O)C1)[C@@H]32	?	4.1µM*	?	?	14%	?
COC(=O)c1c(C)sc(-c2c(-c3cccc(Cl)c3)[nH]c3c2c(=O)[nH]c(=O)n3C)c1O	16%	i	i	i	nt	nt
CC(=O)c1cccc(-c2ccc3c(c2)C(C)(Cc2ccccc2F)C(=O)N3)c1 (centres undefined)	?	i	?	i	?	-7%
COc1cc(OC)c(C=CS(=O)(=O)Cc2ccc(OC)c(NCC(=O)O)c2)c(OC)c1	-2%	nt	nt	nt	nt	nt
Cc1nc2oc3c(NCc4ccccn4)ncnc3c2c2c1COC(C)(C)C2	-11%	2.1µM*	i	?	1%	-3%
CC1CCN(S(=O)(=O)c2ccc3c(ccc(=O)n3CC(=O)NCc3ccccc3Cl)c2)CC1	14%	i	i	i	nt	nt
CN(C)c1ccc(-c2ccnc3c2CC(C)(C(=O)Nc2cccc(OC(F)(F)F)c2)O3)cc1 (centres undefined)	7%	i	i	i	1%	4%
COc1ccccc1-c1cc(C(=O)NC(C)C)no1	68%	i	i	i	-5%	-18%
CCCc1cc(C(=O)N2CCN(S(=O)(=O)c3ccc(OC)c(OC)c3)CC2)cs1	-2%	5.2µM*	i	i	-28%	-16%
CC(=O)Nc1ccc(S(=O)(=O)N(C)S(=O)(=O)c2ccc(F)cc2)cc1	4%	16µM*	i	i	?	6%
CN(C)CCCn1c(SCC(=O)N2c3ccccc3Sc3ccccc32)nc2ccccc2c1=O	28µM*	?	25µM*	?	?	18µM*
CCCn1c(SCc2ccccn2)nc2c1c(=O)n(C)c(=O)n2C	-5%	?	i	i	0%	3%
Cc1cccc(/C=N/NC(=O)c2c(-c3ccccc3)noc2C)c1O	3.5µM*	i	i	?	?	?
CCCCC(O)/C=C(C)/C=C/C=C/C(=O)N1CCCC1=O (centres undefined)	15%	nt	i	nt	nt	nt
COc1ccc(S(=O)(=O)N(C)C)cc1NCC(=O)Nc1ccc(Br)c(C)c1	-12%	7.3µM*	i	i	-29%	-29%
Cc1ccc(S(=O)(=O)NCc2ccccc2)cc1C(=O)N1CCN(c2ccccc2)CC1	-11%	?	i	15µM*	1%	-3%
Cc1cc(NC(=O)Nc2ccc(C)c(C)c2)no1	9%	i	i	i	-4%	29µM*
CCOc1ccccc1CNCc1ccc(C(=O)O)cc1	-1%	i	?	i	6%	10%
SMILES	ATXN2 expr inh	KB-V1 MDR tox	S2 tox	KB-3-1 cytotox	HT1080 IDH1KD tx	HT1080-NT tox
CCN(CC)CCn1nc2c3c(cccc3c1=O)-c1ccccc1-2	10µM*	5.8µM*	?	?	21µM*	15µM*
CCCCOc1ccc(C(=O)Nc2ccc(N3CCN(C(C)=O)CC3)cc2)cc1	-5%	2.6µM*	i	i	11%	13%
O=C(Nc1nnc(-c2ccncc2)s1)Nc1ccc(Cl)cc1Cl	nt	i	nt	i	nt	nt
Cc1cccc(N2CCN(C(=O)c3cccc(N4CCCC4=O)c3)C(C)C2)c1 (centres undefined)	nt	?	i	2.6µM*	2.6µM*	?
CC(=O)Nc1ccc(NC(=O)C(C)OC(=O)c2ccc(S(=O)(=O)N3CCCCC3)cc2)cc1 (centres undefined)	?	i	?	i	?	23µM*
O=C(C[n+]1cc(-c2ccccc2)n2c1CCCCC2)c1ccc(Cl)cc1	11%	i	i	?	-3%	-2%
CCc1cccc(CC)c1NC(=O)CSc1nc2ccc(N3C(=O)C4C(C3=O)[C@H]3C=C[C@@H]4C3)cc2s1 (some centres undefined)	-19%	i	i	i	26µM*	2%
CCc1ccc(-c2cc(C)no2)cc1S(=O)(=O)Nc1ccc(Cl)cc1	nt	16µM*	nt	?	nt	nt
Cc1cc(C)cc(N2C(=O)CSC23C(=O)N(Cc2c(F)cccc2Cl)c2ccccc23)c1 (centres undefined)	?	?	i	?	nt	nt
COc1ccc(N(CC(=O)N2CCc3ccccc3C2)S(=O)(=O)c2ccc(C)cc2)cc1Cl	8%	i	i	i	nt	nt
Cc1cc(N2CCN(C(=O)c3ccco3)CC2)n2nc(C)c(-c3ccccc3)c2n1	-22%	3.7µM*	i	?	1%	-7%
Cc1c(C(=O)NCc2cccc([N+](=O)[O-])c2)sc(=O)n1Cc1ccc(C(C)C)cc1	3%	9.2µM*	i	?	-8%	-8%
Cc1nnc2sc(-c3cccc4ccccc34)nn12	1%	5.2µM*	i	7.3µM*	5%	8%
CN(C)S(=O)(=O)N(CC(=O)NCCSCc1cccc(Cl)c1)c1ccccc1	-7%	?	?	i	nt	nt
CCOc1cc(/C=N/NC(=O)c2cc(-c3cccc(OC)c3)nc3ccccc23)ccc1O	?	?	?	?	?	-24%
O=C(O)CSc1nnnn1C1CCCCC1	-31%	i	i	i	12%	14%
COc1ccc(NC(=O)CN2CCCN(S(=O)(=O)c3ccc(Br)cc3)CC2)c(OC)c1	-24%	?	?	?	nt	nt
CCc1nnc2c3ccccc3nc(Nc3ccc(C(C)=O)cc3)n12	-4%	i	?	i	nt	nt
NC(=O)CCCn1c(C(=O)c2cc(Cl)c(N)c(Cl)c2)c2ccc([N+](=O)[O-])cc2[n+]1[O-]	?	i	28µM*	?	?	-23%
Cc1ccc(S(=O)(=O)Oc2ccc(N3C(=O)C4C5CCC(C5)C4C3=O)cc2)cc1 (centres undefined)	-8%	i	i	i	-11%	-9%
Cc1onc(-c2ccccc2)c1C(=O)N/N=C/c1cc(Br)c(O)c(Br)c1	-13%	nt	i	nt	0%	0%
Cc1cccc(-c2nc3cc(NC(=O)C4CCCO4)ccc3o2)c1 (centres undefined)	-17%	13µM*	i	i	-3%	-14%
